# Source: PubChem BioAssay AID1729 (National Center for Advancing Translational Sciences (NCATS), 2009)
# Records with an inconclusive call do not appear. Calls of active or inactive are those of the source. Calls come from the whole dose curve; as a rule, active = well fitted curve in the direction sought with a large enough effect; inconclusive = small, poorly fitted or top-dose-only effect, or effect the other way, or another doubt; inactive = no such curve, though single readings can be large or run the other way.
# Molecular target: Epidermal growth factor receptor (Homo sapiens) (UniProt P00533)
# Sequence (P00533 whole entry T790M, looked up): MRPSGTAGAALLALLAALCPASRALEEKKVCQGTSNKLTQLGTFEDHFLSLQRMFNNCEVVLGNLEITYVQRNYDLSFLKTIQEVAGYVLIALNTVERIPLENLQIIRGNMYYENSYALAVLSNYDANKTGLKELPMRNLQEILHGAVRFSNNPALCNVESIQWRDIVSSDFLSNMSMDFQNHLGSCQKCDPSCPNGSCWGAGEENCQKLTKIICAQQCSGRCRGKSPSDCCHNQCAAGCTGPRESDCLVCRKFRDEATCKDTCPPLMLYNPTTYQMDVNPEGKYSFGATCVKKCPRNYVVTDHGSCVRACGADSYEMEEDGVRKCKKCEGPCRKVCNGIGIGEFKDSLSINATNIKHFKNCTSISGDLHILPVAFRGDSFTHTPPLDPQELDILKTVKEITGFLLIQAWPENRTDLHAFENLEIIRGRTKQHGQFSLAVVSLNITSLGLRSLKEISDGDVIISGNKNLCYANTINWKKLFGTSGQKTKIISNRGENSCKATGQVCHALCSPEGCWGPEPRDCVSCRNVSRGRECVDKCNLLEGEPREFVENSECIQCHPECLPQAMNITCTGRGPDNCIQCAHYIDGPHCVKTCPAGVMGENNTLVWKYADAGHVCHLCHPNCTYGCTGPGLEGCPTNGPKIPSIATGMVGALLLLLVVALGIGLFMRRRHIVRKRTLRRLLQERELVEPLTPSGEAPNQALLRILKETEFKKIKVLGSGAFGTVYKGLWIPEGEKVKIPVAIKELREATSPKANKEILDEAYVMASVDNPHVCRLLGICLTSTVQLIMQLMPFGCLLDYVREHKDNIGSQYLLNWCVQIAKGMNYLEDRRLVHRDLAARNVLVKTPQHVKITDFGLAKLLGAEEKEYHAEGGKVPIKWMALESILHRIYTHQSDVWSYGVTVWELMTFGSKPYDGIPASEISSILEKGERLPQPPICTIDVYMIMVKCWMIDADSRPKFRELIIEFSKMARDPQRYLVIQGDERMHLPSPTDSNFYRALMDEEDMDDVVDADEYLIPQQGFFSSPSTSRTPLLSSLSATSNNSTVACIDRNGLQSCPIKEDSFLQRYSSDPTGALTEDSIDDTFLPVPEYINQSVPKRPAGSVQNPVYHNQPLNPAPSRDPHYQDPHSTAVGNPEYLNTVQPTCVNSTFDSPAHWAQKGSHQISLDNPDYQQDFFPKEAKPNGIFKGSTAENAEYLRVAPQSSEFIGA
# Test: Assay for Inhibitors of the ERK Signaling Pathway using a Homogeneous Screening Assay: EGFR T790M Kinase Inhibition
# Conditions: EGFR T790M kinase biochemical inhibition assay; series mostly up to 21.9 µM; activity change, negative = inhibition: at the top concentration
# Excerpt: qHTS Assay for Inhibitors of the ERK Signaling Pathway using a Homogeneous Screening Assay
# NIH Chemical Genomics Center [NCGC]
# NIH Molecular Libraries Screening Centers Network [MLSCN]
# Assay Submitter (PI): Dr. Wei Zheng, NCGC/NIH
# The Ras/extracellular-signal-regulated kinase (ERK) mitogen activated protein (MAP) kinase signaling pathway (ERK1/2 cascade) plays is a key role in transmitting signals from the cell surface to the nucleus (Nishida and Gotoh 1993; Chang and Karin, 2001). The cascade is initiated by the small G-protein Ras, which recruits Raf […], where activation occurs. Alternatively, this pathway can be activated by elevating intracellular cAMP.
# Activation of the ERK pathway is essential in increased cell division and cell survival. Sustained and constitutive activation of the ERK pathway, however, has been linked to uncontrolled cell proliferation, increased cell survival, and tumor progression. Thus, the ERK has been as an attractive target for cancer chemotherapy in the past few years (Sebolt-Leopold and Herrera, 2004). Given its physiological and pathological importance, assessment of ERK phosphorylation has been broadly performed in both basic research and drug discovery. Most assays for the measurement of ERK phosphorylation use the antibody-based detection methods, such as western blot and ELISA. These assays require multiple reagent additions with cell wash steps and are not suitable for high-throughput screening.
# The current cell-based ERK phosphorylation assay was performed using AlphaScreen platform. AlphaScreen is a two bead-based proximity-dependent chemical energy transfer luminescent assay platform. The assay reagents (ERK SureFire(TM) kit) were supplied from TGR BioSciences (Australia). In the presence of specific antibodies, phosphorylated ERK will bring "donor" and "acceptor" beads to a proximity range (<200 nm), and subsequently lead a chemical luminescent reaction upon exciting donor beads with 680 nm laser. To validate pathway hits from the cell-based assay, enzyme assays consisting of EGFR tyrosine kinase, Raf and MEK were used as a means of deciphering the enzymes of target for the prioritized group of compounds derived from the HEK-293 cell based assay. The compounds were tested against significant members of the ERK signaling pathway EGFR and EGFR mutants (EGFR L858R, EGFR T790M, and EGFR L858R T790M). In order to establish the specificity of the prioritized compounds for EGFR and EGFR mutants, the compounds were also assayed against other important ERK signaling pathway enzymes, c-RAF and MEK-1.
# NCGC Assay Protocol Summary:
# The HTRF kinase assay (components supplied as kit by Cisbio) was chosen for the EGFR and EGFR mutant enzyme assays that applied the time resolved fluorescence resonance energy transfer (TR-FRET) principle. A peptide substrate is labeled with a biotin that can bind to XL665 labeled streptavidin and the anti-phosphoresidue antibody is labeled with Eu+. Upon phosphorylation of the substrate, the antibody binds to phosphorylated substrate that enables TR-FRET detection in homogenous assay format.
# An HTRF Kinease TK assay kit (Cisbio, Bedford, MA) was used to develop the EGFR and EGFR mutant assays (Harbert et al., 2008. Harbert C, Marshall J, Soh S, Steger K. Development of a HTRF Kinase Assay for Determination of Syk Activity. Current Chemical Genomics. 1: 20-26. 2008). EGFR and EGFR mutants were obtained from Invitrogen. The assay buffer was composed of 50 mM HEPES (pH 7.0), 5 mM MgCl2, 5mM DTT, 0.1 % NaN3, 0.1 % BSA and 0.1 mM orthovanadate.
# The HTRF assays were preformed according to the HTRF Kinease TK kit. Optimization for each enzyme was preformed in 384 well format (data not included). All reagents were dispensed into 1536 well plates.
# (1) Enzyme, […] EGFR at 3 nM final
# (2) Compound, 22 nl, Library Compounds in 0.128 to 10 mM titration series or control
# (3) Reagent, 1.5 ul 10 uM ATP and 0.25 uM substrate final
# (4) Incubation for 30 min, Ambient conditions
# […]
SMILES,"activity change, negative = inhibition",Potency
Fc1ccc(Nc2ncnc3sc4c(c23)CCC4)cc1F,-2.3% (inactive),–
Cn1nc(-c2ccc(Cl)cc2)nc2c(=O)n(C)c(=O)nc1-2,4.21% (inactive),–
Cc1ccc2nc(=O)c(NNc3ccccc3)cnc2c1,–,355 nM (active)
N#C/C(=C(/N)Sc1ccc(N)cc1)c1ccccc1C(F)(F)F,–,inactive
Cn1c(=O)[nH]c2nnc(-c3ccc(Cl)c(Cl)c3)nc2c1=O,2.61% (inactive),–
CCN(CC)CCC(=O)Nc1cccc2c1C(=O)c1ccccc1C2=O,-1.03% (inactive),–
CS(=O)(=O)CCNCc1nc(-c2ccc3ncnc(Nc4ccc(OCc5cccc(F)c5)c(Cl)c4)c3c2)cs1,-6.15% (inactive),–
O=C(Nc1nc(-c2ccccc2)cs1)c1ccc(N2CCOCC2)c([N+](=O)[O-])c1,-3.77% (inactive),–
CCn1c(=O)c2[nH]c(-c3ccccc3)nc2n(CC)c1=O,-2.65% (inactive),–
Cc1nc2ccccc2nc(=O)c1NNc1ccccc1,–,316 nM (active)
COc1ccc(C(=O)c2ccc(Cl)c([N+](=O)[O-])c2)cc1,-4.67% (inactive),–
Cc1ccc(NNc2c(C)nc3ccccc3nc2=O)cc1,-13.2% (inactive),–
